About 83,000 compounds went through this panel and 20% of them were active in at least one assay; those are over-represented in the sample as a whole.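 Single-dose data. Exposure time 48 hours. Values below 10 considered active.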 Values without a mark were called inactive. The source made the active and inactive calls.
How the values were obtained:
Test in all cases: NCI-60 one-dose screen, 48 h (100 = growth as untreated, 0 = no growth, -100 = all killed)
Settings in all cases: 10 µM unless noted
T-47D breast = tested on: T-47D breast
BT-549 breast = tested on: BT-549 breast
MDA-MB-435 melanoma = tested on: MDA-MB-435 melanoma
SW-620 colon = tested on: SW-620 colon
MCF7 breast = tested on: MCF7 breast
HCT-116 colon = tested on: HCT-116 colon
HCC-2998 colon = tested on: HCC-2998 colon
KM12 colon = tested on: KM12 colon

SMILES	growth (T-47D breast)	growth (BT-549 breast)	growth (MDA-MB-435 melanoma)	growth (SW-620 colon)	growth (MCF7 breast)	growth (HCT-116 colon)	growth (HCC-2998 colon)	growth (KM12 colon)
COc1cc(Nc2ncccc2C(=O)NCc2cn(Cc3cccc(Oc4ccccc4)c3)nn2)cc(OC)c1	50.3%	43.8%	-15.3% (active)	31.4%	18.3%	19.5%	55%	16.7%
COc1cccc(-c2nc3sccn3c2-c2ccnc(NCCCNS(=O)(=O)c3ccc(F)cc3)c2)c1	-3.13% (active)	13%	19.1%	41.7%	31.8%	25.5%	61.5%	21%
CCCCCCCCCCCCNC(=O)[C@H]1CSC(c2cc3ccccc3s2)N1 (stereo partly drawn)	52.5%	-60.1% (active)	-94.6% (active)	3.61% (active)	42.4%	-80% (active)	61.4%	-50.7% (active)
Nc1cccc(Cl)c1N	54.6%	97.6%	106%	101%	39.6%	100%	84.2%	99.5%
C=C1C(=O)O[C@H]2[C@H]1CC/C(Cn1cc(CNC(=O)Cc3cn(C(=O)c4ccc(Cl)cc4)c4ccc(OC)cc34)nn1)=C\CC[C@@]1(C)O[C@@H]21	-61.6% (active)	-3.93% (active)	-63.2% (active)	-67.4% (active)	-62.7% (active)	-95% (active)	8.2% (active)	41.9%
Cc1ccc2[nH]c(=O)c3c(c2c1)Oc1ncn2nc(-c4ccco4)nc2c1C3c1ccc(Cl)cc1 (stereo not drawn)	89.4%	91.4%	98.5%	99%	86.7%	89.6%	98.1%	99.4%
S=c1[nH]nc(-c2cc3ccc2CCc2ccc(cc2)CC3)n1C1CC1	97.7%	107%	97.3%	99.8%	90.5%	92.3%	115%	99.6%
CO[C@H]1NC(=O)N(S(=O)(=O)c2ccc(Cl)cc2)[C@@H]1OC	105%	108%	97.3%	108%	99.4%	110%	110%	103%
CCCCCCCCC(C)OC(=O)c1nn(C(C)=O)c2ccccc12 (stereo not drawn)	88.6%	95.4%	101%	103%	90.1%	97%	98%	103%
COc1ccc(C(=O)N2NC(=O)/C(=C/c3ccccc3F)N=C2c2ccccc2)cc1	97.2%	106%	106%	111%	91.2%	102%	97.8%	106%
CCC(C)/C(=C\C#N)NCCCN/C(=C/C#N)C(C)CC (stereo not drawn)	97%	105%	105%	107%	100%	91.1%	99.1%	105%
COc1cccc(/C=C2\Oc3cc(OCCCN4CCCC4)ccc3C2=O)c1	88.1%	92.6%	99.2%	92.2%	51.2%	21.1%	85.5%	83.8%
O=[N+]([O-])c1cccc(-c2nc3sccn3c2-c2ccnc(NCCCNS(=O)(=O)c3ccc(Cl)cc3)n2)c1	6.46% (active)	30.2%	33.4%	90.1%	33.2%	53.3%	116%	39.2%
O=C(Nc1cccc(-n2cc(-c3ccncc3)c(-c3ccc(Cl)c(O)c3)n2)c1)c1ccccc1	73.9%	83.4%	56.2%	76.9%	62.6%	57.8%	76.8%	70.1%
Clc1cc(Cl)c2nc(-c3ccc(-c4ccc(/C=N/NC5=NCCN5)cc4)s3)cn2c1	79.6%	90.9%	99.3%	79.2%	57.8%	86.3%	105%	93%
O=C1C2(c3ccccc3)C(c3ccccc3)=C(c3ccccc3)C1(c1ccccc1)C1CC=CC12 (stereo not drawn)	68.3%	99.4%	92.9%	93.8%	82.8%	76%	87.7%	80%

Source: PubChem BioAssay (NCI)
